Holding throughout (assay): DAPPL (digital affinity profiling via proximity ligation, sequencing); 10 mM Tris-HCl pH 7.5, 50 mM NaCl, 1 mM DTT, 4% glycerol, room temperature, 30 min; GST-TFs on glutathione beads, 16-mer random dsDNA library, 0.1% formaldehyde crosslink after washing; high values mean tight binding
One assay concerns the target T1, FLI1 (Homo sapiens, UniProt Q01543 1-452).
T1 sequence: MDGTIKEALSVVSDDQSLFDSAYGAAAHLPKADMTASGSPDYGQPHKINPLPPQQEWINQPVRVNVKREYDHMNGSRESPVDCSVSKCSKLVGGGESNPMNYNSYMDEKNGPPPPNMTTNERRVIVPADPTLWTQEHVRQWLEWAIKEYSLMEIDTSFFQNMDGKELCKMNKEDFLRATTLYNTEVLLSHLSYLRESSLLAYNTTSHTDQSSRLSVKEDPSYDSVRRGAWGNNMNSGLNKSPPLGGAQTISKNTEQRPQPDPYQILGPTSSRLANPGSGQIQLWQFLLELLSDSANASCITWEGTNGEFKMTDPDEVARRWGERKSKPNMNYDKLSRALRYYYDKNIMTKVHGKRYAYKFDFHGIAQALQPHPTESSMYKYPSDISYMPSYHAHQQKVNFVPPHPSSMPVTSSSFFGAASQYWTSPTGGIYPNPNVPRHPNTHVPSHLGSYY
Conditions: protein: recombinant; tags: N-terminal GST; dsDNA, one strand shown. In a few lines: (§1)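 Binding signal is given per hexamer as its read frequency for a factor divided by its frequency in the tag-only sample. GST-fused human transcription factors were expressed in yeast, captured on glutathione beads, barcoded with DNA and pooled with that sample, then incubated with 200 nmole of a 16-mer random double-stranded DNA library in Tris/NaCl/DTT/glycerol buffer for 30 min at room temperature. The pools were then washed, crosslinked, proximity-ligated, amplified by PCR and sequenced on an Illumina NextSeq500.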

In a further assay the target is T2, ELK1 (Homo sapiens, UniProt P19419 1-428).
T2 sequence: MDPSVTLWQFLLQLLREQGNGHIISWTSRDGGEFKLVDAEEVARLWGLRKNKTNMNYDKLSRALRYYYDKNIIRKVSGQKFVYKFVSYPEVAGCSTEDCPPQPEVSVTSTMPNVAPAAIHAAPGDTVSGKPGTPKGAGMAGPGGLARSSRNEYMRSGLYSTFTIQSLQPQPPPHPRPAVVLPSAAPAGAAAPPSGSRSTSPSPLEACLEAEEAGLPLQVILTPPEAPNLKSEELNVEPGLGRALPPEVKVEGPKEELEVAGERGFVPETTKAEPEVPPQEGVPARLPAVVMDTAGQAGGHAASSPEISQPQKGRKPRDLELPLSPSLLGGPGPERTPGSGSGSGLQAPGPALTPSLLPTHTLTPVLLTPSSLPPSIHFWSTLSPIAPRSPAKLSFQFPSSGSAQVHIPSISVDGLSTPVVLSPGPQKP
As to conditions: protein: recombinant; tags: N-terminal GST; dsDNA, one strand shown. In a few lines:
as §1

The target of another assay is T3, GABPA (Homo sapiens, UniProt Q06546 1-454).
T3 sequence: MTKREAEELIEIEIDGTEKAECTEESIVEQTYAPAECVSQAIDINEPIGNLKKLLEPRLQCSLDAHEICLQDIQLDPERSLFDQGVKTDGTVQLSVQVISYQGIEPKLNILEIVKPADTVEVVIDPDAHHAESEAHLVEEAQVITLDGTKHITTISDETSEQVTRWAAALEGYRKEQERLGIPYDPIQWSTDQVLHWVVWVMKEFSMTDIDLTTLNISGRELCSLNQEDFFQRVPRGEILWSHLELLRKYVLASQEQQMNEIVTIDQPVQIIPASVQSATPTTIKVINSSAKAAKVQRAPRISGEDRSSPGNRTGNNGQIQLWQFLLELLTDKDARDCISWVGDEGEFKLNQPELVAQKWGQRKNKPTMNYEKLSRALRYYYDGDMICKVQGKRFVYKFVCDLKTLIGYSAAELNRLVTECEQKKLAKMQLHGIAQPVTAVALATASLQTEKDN
As to conditions: protein: recombinant; tags: N-terminal GST; dsDNA, one strand shown. In a few lines:
as §1

In the next assay the target is T4, ERG (Homo sapiens, UniProt P11308 1-479).
T4 sequence: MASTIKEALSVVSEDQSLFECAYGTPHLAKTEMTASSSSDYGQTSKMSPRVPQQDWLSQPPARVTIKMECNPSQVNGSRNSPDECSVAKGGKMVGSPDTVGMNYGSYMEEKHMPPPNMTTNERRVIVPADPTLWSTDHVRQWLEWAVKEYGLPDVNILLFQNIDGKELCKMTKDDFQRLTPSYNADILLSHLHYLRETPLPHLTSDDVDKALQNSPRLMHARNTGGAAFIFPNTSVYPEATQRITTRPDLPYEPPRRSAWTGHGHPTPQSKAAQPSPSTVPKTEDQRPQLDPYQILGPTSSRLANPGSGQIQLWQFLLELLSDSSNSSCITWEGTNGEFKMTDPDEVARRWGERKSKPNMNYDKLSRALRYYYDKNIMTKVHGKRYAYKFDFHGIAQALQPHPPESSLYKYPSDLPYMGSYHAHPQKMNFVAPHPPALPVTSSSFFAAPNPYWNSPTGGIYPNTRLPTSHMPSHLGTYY
Conditions: protein: recombinant; tags: N-terminal GST; dsDNA, one strand shown. In a few lines: as §1

In the next assay the target is ELF1 (Homo sapiens, UniProt P32519 1-619). Conditions: protein: recombinant; tags: N-terminal GST; dsDNA, one strand shown. In a few lines:
as §1

The target of another assay is T5, EHF (Homo sapiens, UniProt Q9NZC4 1-300).
T5 sequence: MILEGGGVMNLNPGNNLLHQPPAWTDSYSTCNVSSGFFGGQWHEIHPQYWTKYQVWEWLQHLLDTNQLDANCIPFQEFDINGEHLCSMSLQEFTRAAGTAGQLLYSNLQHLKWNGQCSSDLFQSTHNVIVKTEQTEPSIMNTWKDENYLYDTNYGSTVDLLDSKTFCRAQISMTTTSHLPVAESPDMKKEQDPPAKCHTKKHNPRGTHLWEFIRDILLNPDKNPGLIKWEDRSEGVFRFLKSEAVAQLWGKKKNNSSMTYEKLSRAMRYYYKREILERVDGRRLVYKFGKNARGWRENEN
As to conditions: protein: recombinant; tags: N-terminal GST; dsDNA, one strand shown. In a few lines: as §1

The target in the next assay is SPI1 (Homo sapiens, UniProt P17947 1-270). As to conditions: protein: recombinant; tags: N-terminal GST; dsDNA, one strand shown. In a few lines:
as §1

A further assay addresses SPIB (Homo sapiens, UniProt Q01892 1-262). As to conditions: protein: recombinant; tags: N-terminal GST; dsDNA, one strand shown. In a few lines: as §1
A further assay deals with T6, ELK3 (Homo sapiens, UniProt P41970 1-407).
T6 sequence: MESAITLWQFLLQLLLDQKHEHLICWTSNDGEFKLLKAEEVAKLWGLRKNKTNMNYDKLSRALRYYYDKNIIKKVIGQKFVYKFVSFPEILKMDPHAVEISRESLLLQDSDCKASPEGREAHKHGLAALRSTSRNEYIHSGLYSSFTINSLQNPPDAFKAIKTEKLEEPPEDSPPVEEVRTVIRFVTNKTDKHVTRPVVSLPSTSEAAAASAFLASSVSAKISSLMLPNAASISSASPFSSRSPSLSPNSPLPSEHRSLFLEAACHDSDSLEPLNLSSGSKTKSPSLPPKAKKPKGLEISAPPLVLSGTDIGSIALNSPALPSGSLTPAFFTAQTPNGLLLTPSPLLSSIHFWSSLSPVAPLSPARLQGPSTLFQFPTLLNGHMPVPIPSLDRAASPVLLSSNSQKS
As to conditions: protein: recombinant; tags: N-terminal GST; dsDNA, one strand shown. In a few lines: as §1

Another assay deals with T7, FEV (Homo sapiens, UniProt Q99581 1-238).
T7 sequence: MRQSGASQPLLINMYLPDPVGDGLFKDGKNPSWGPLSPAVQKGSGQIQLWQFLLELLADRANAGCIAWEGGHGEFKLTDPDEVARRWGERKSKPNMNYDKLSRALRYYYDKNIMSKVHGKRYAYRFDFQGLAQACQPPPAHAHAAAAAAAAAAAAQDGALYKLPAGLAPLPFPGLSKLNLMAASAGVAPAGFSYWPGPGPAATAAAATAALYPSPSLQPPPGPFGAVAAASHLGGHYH
Conditions: protein: recombinant; tags: N-terminal GST; dsDNA, one strand shown. In a few lines:
as §1

The target of a further assay is ETV5 (Homo sapiens, UniProt P41161 1-510). Conditions: protein: recombinant; tags: N-terminal GST; dsDNA, one strand shown. In a few lines: as §1
Another assay has as its target HSF1 (Homo sapiens, UniProt Q00613 1-529). As to conditions: protein: recombinant; tags: N-terminal GST; chain copies: 3; dsDNA, one strand shown. In a few lines:
as §1

The target in the next assay is T8, SPIC (Homo sapiens, UniProt Q8N5J4 1-248).
T8 sequence: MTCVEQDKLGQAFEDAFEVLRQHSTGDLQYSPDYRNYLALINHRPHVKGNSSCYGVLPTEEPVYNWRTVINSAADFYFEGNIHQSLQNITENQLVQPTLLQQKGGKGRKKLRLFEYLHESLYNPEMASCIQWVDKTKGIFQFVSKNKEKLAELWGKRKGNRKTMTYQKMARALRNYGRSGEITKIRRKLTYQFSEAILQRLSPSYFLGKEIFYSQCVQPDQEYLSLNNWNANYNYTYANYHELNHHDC
As to conditions: protein: recombinant; tags: N-terminal GST; dsDNA, one strand shown. In a few lines: as §1

Another assay has as its target ELF4 (Homo sapiens, UniProt Q99607 1-663). As to conditions: protein: recombinant; tags: N-terminal GST; dsDNA, one strand shown. In a few lines: as §1
For the next assay, the target named is T9, ELK4 (Homo sapiens, UniProt P28324-2 1-405).
T9 sequence: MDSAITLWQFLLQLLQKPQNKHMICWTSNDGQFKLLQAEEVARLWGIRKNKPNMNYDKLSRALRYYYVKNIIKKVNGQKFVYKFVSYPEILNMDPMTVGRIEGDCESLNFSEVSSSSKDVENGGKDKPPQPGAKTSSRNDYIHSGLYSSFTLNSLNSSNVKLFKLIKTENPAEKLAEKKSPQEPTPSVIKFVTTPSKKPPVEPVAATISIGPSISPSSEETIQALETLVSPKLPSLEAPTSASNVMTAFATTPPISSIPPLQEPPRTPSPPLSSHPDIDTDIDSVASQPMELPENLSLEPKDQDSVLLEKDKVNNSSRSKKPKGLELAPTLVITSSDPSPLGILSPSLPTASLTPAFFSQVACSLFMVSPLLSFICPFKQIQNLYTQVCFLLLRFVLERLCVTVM
Conditions: protein: recombinant; tags: N-terminal GST; dsDNA, one strand shown. In a few lines:
as §1

The next assay addresses T10, ETV2 (Homo sapiens, UniProt O00321 1-342).
T10 sequence: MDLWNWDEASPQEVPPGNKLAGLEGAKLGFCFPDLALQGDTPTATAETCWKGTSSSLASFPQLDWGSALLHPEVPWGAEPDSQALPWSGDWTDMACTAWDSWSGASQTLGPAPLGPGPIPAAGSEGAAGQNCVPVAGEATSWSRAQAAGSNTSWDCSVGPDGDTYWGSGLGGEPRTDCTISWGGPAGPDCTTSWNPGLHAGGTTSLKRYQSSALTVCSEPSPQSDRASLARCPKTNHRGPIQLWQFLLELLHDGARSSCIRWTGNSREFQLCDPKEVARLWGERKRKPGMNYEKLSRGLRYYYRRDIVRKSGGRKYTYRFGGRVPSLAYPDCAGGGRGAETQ
Conditions: protein: recombinant; tags: N-terminal GST; dsDNA, one strand shown. In a few lines:
as §1

Another assay deals with T11, ELF3 (Homo sapiens, UniProt P78545 1-371).
T11 sequence: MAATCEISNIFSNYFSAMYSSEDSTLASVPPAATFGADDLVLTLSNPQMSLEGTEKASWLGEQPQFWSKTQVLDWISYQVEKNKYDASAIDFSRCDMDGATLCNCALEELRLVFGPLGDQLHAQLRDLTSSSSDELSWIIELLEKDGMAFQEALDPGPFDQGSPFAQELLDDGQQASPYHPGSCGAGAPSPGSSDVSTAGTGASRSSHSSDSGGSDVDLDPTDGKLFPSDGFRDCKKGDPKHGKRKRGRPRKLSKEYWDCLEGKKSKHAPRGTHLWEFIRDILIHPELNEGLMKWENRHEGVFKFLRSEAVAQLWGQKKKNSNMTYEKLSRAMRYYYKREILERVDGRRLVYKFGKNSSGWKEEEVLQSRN
Conditions: protein: recombinant; tags: N-terminal GST; dsDNA, one strand shown. In a few lines:
as §1

The target of the next assay is CRX (Homo sapiens, UniProt O43186 1-299). Conditions: protein: recombinant; tags: N-terminal GST; dsDNA, one strand shown. In a few lines: as §1
A further assay addresses ETV1 (Homo sapiens, UniProt P50549 1-477). Conditions: protein: recombinant; tags: N-terminal GST; dsDNA, one strand shown. In a few lines:
as §1

HSF1, sequence (Q00613 whole entry): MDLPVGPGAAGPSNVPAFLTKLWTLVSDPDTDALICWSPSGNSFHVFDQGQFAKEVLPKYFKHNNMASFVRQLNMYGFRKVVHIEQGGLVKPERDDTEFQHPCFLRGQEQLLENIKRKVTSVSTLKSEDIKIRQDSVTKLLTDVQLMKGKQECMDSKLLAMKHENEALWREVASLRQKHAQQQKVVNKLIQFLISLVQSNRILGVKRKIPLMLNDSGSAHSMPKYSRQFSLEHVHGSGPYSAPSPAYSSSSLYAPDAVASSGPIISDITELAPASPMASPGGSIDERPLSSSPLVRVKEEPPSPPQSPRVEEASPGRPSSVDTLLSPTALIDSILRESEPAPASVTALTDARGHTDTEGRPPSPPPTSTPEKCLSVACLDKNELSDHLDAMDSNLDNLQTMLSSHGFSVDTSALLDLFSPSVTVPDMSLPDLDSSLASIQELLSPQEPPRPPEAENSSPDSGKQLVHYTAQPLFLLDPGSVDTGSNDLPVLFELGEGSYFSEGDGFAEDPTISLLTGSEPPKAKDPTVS
CRX, sequence (O43186 whole entry): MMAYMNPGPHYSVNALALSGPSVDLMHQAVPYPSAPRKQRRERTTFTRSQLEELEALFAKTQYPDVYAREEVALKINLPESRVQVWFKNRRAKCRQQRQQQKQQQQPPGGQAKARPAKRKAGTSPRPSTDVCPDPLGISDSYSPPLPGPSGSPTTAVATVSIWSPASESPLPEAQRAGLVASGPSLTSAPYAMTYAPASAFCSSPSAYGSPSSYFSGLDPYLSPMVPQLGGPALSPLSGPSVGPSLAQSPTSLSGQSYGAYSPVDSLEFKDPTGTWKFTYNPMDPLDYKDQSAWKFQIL
ELF4, sequence (Q99607 whole entry): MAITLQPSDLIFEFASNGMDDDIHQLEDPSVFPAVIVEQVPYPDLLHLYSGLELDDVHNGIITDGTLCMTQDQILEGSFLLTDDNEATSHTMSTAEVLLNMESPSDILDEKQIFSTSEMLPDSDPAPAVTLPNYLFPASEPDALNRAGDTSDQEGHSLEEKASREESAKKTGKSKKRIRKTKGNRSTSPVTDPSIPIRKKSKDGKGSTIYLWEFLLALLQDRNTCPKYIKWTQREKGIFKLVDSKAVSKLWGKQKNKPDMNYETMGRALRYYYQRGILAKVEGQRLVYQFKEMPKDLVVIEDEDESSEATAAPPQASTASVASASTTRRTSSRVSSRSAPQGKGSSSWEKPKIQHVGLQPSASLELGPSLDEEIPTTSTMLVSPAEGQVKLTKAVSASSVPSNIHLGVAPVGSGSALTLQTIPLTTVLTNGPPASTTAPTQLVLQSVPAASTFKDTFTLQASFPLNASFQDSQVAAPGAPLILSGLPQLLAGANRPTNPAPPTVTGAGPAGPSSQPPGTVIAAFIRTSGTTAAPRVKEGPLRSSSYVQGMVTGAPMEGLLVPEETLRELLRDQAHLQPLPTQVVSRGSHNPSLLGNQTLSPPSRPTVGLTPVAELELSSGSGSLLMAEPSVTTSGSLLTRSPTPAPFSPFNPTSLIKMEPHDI
SPIB, sequence (Q01892 whole entry): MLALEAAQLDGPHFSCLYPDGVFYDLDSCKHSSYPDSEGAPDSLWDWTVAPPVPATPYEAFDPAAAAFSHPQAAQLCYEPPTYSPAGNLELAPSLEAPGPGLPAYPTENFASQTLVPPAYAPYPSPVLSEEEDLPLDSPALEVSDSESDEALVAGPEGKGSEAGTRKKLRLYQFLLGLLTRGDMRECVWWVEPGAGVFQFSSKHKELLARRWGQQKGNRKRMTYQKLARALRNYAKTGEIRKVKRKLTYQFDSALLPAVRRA
ETV5, sequence (P41161 whole entry): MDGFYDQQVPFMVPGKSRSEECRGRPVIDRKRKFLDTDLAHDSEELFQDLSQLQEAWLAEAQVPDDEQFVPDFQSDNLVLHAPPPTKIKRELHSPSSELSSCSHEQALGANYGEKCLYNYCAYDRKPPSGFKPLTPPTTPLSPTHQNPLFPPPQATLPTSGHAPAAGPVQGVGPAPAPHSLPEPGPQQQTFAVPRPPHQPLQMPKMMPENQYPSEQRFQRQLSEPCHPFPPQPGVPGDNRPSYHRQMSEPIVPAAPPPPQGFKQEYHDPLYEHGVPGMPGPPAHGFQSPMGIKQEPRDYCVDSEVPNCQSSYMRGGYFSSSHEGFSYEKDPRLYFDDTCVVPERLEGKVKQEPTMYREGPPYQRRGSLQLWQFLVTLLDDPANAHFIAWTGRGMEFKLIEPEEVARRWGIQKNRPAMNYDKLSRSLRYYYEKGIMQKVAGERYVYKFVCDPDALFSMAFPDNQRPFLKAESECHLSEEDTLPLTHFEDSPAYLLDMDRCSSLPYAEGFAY
ETV1, sequence (P50549 whole entry): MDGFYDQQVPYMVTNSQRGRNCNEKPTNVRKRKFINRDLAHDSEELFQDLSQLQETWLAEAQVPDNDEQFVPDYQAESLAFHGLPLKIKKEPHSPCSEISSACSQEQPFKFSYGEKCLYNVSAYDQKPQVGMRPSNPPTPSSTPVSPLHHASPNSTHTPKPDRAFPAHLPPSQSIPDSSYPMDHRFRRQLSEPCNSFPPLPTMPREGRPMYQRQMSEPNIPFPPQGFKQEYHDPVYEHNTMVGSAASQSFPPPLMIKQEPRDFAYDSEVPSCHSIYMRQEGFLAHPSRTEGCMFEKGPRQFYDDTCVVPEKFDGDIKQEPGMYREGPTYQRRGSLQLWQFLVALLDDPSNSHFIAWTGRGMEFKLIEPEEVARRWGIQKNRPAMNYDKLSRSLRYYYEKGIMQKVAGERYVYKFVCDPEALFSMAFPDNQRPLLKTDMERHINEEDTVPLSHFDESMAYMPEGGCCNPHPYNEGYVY
ELF1, sequence (P32519 whole entry): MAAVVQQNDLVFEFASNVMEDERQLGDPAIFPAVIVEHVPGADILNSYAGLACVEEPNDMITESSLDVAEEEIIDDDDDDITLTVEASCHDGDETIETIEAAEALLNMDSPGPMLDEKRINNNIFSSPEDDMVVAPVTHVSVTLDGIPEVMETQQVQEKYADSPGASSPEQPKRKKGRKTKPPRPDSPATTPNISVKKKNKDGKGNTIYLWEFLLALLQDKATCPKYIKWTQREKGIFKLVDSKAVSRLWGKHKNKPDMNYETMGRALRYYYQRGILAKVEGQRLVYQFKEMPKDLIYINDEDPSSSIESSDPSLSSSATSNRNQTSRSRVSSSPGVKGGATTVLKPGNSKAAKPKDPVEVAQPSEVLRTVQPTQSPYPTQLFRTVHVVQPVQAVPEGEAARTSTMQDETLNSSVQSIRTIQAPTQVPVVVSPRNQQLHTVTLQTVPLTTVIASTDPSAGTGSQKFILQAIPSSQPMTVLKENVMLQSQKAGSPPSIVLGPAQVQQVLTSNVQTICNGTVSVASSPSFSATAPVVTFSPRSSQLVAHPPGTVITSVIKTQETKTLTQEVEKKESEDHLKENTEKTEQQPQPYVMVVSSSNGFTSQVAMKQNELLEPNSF

Take CTATAA: the binding signal with FLI1 is 1.26 fold enrichment (6-mer frequency, TF over GST control); with ELK1, 1.22 fold enrichment (6-mer frequency, TF over GST control); in the assay with GABPA it was 1.18 fold enrichment (6-mer frequency, TF over GST control); with ERG it was 1.2 fold enrichment (6-mer frequency, TF over GST control); with ELF1, 1.27 fold enrichment (6-mer frequency, TF over GST control); in the assay with EHF it was 1.12 fold enrichment (6-mer frequency, TF over GST control). Moreover, the binding signal with SPI1 is 1.25 fold enrichment (6-mer frequency, TF over GST control); with SPIB it was 1.35 fold enrichment (6-mer frequency, TF over GST control); with ELK3, 1.25 fold enrichment (6-mer frequency, TF over GST control); with FEV, 1.16 fold enrichment (6-mer frequency, TF over GST control); with ETV5, 1.23 fold enrichment (6-mer frequency, TF over GST control); with HSF1, 1.51 fold enrichment (6-mer frequency, TF over GST control). Further, the binding signal with SPIC was 1.35 fold enrichment (6-mer frequency, TF over GST control); with ELF4 it was 1.26 fold enrichment (6-mer frequency, TF over GST control); in the assay with ELK4, 1.36 fold enrichment (6-mer frequency, TF over GST control); with ETV2, 1.15 fold enrichment (6-mer frequency, TF over GST control); with ELF3 it was 1.25 fold enrichment (6-mer frequency, TF over GST control); in the assay with CRX, 1.83 fold enrichment (6-mer frequency, TF over GST control). The binding signal with ETV1 was 1.2 fold enrichment (6-mer frequency, TF over GST control).

These data come from paper PMC7862700, “An all-to-all approach to the identification of sequence-specific readers for epigenetic DNA modifications on cytosine”.
